# From PubChem BioAssay AID2177 (The Scripps Research Institute Molecular Screening Center, 2009)
# In all, about 320,000 compounds went through this assay and about 1,200 (0.38%) were called active. Many of the other results were omitted from the sample, so actives are more common in it than they were. A number with no mark means an inactive call.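 Rule for the calls: active = inhibition above the screen-wide mean plus 3 SD, limit set per campaign (cut at about 26% in these data); inactive = the rest.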
# Target: Acyl-protein thioesterase 2 (Homo sapiens) (UniProt O95372)
# Sequence (O95372 whole entry, looked up): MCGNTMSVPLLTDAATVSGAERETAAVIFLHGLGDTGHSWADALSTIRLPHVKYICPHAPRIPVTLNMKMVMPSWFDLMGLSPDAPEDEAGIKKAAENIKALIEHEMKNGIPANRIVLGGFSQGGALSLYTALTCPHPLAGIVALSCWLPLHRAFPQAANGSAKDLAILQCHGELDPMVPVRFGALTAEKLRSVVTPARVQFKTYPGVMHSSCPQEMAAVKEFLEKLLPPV
# Experiment: inhibition of human lysophospholipase 2 – biochemical, fluorescence polarization, FP-Rh probe ABPP, counter-screen for PME1 inhibitor project, primary screen (AID 2177);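 note: 0% = LYPLA2 with DMSO and 100% = wells lacking LYPLA2 enzyme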
# Details: recombinant LYPLA2, FP-Rh probe fluorescence polarization; at 5.9 µM; hits give high values
row,SMILES,inhibition
1,O=C(COc1ccc(Cl)cc1)N1CCN(c2cccc(C(F)(F)F)c2)CC1,69.5% (active)
2,CCOc1ccccc1N1CCN(C(=O)c2ccc3[nH]c(C)c(C)c3c2)CC1,-3.51%
3,O=C(CN1C(=O)CSc2ncccc21)N1CCOCC1,-0.09%
4,O=C(c1cc(-c2ccc(Cl)cc2)on1)N1CCN(c2ccccc2)CC1,31.3% (active)
5,COCCc1nn2c(=O)cc(COC(=O)c3cc(OC)c(OC)c(OC)c3)nc2s1,7.86%
6,CC(C)NC(=O)CSc1nnc(COc2ccccc2Cl)o1,1.63%
7,CCC(CC)COC(=O)C1=C(C)NC(=O)NC1c1ccc([N+](=O)[O-])cc1 (centres undefined),28.8% (active)
8,O=C(c1cccs1)C1C(c2ccc(Br)cc2)NC(=S)NC1(O)C(F)(F)F (centres undefined),-1.56%
9,O=C(CNc1ccc(F)cc1F)NC(=O)NCc1ccco1,-3.47%
10,COC(=O)c1c(NC(=O)COc2ccc(Cl)cc2Cl)sc2c1CC(C)(C)NC2(C)C,1.16%
11,O=c1c(-c2ccc3c(c2)OCCO3)c(C(F)(F)F)oc2cc(O)cc(O)c12,3.69%
12,Cc1ccccc1Cn1c2ccccc2c2cnn(CC(=O)NCc3ccco3)c(=O)c21,-21%
13,COC(=O)c1ccc(S(=O)(=O)N(CCO)Cc2ccccc2)n1C,7.11%
14,O=S(=O)(Nc1ccc2[nH]ncc2c1)c1ccccc1Cl,-3.28%
15,c1ccc(CSc2ncnc3c2sc2nc(N4CCOCC4)c4c(c23)CCCC4)cc1,1.88%
16,Cc1ccc(NC(=O)C(c2ccccc2)N2CCN(C(=O)c3ccco3)CC2)cc1 (centres undefined),0.07%
17,CC(=O)N1c2ccc(S(=O)(=O)N3CCC(C(=O)N4CCN(c5ccccc5)CC4)CC3)cc2CC1C (centres undefined),58% (active)
18,Cc1ncc([N+](=O)[O-])n1CCOC(=O)c1ccc(Br)cc1,4.52%
19,CCC(C)NC(=O)c1ccc(NC(=O)CC2SC(N3CCCCC3)=NC2=O)cc1 (centres undefined),-2.2%
20,O=C(c1ccco1)N1CCN(C(=S)Nc2cc(F)cc(F)c2)CC1,33.1% (active)
21,COc1ccc(/C=N/NC(=O)c2ccc(Cl)cc2)cc1COC(C)=O,-4.59%
22,Cc1ccc(/C=N/NC(=O)C(NC(=O)c2ccccc2)c2n[nH]c(=O)c3ccccc23)cc1 (centres undefined),40.8% (active)

row,SMILES,inhibition
1,COc1ccc(S(=O)(=O)N2CCOCC2)cc1NC(=O)Cc1c(F)cccc1Cl,-4.41%
2,N#Cc1ccc(OCc2nnc(-c3ccc([N+](=O)[O-])cc3)o2)cc1,32.3% (active)
3,CC(NCc1cccs1)C(=O)Nc1cc(Cl)cc(Cl)c1 (centres undefined),-2.93%
4,O=S(=O)(/N=C(/Nc1ccccc1)c1ccccc1)c1cccs1,1.19%
5,O=C(COc1ccc(S(=O)(=O)Nc2cccc(C(F)(F)F)c2)cc1)N1CCOCC1,2.78%
6,Cc1nn(-c2ccccc2)c2c1c(C)c(CCC(=O)NCC1CCCO1)c(=O)n2C (centres undefined),0.8%
7,O=C(NCCSCc1ccccc1)c1ccc(Cl)c(S(=O)(=O)N2CCOCC2)c1,1.96%
8,Cc1ccccc1NC(=O)CSC1=NCCN1,0.07%
9,O=C1C2C3C=CC(C3)C2C(=O)N1c1ccc(-c2nc3ccccc3c(=O)o2)cc1 (centres undefined),1.58%
10,CC[N+](C)(CC)CCC[n+]1c(-c2ccccc2)c2cc(N)ccc2c2ccc(N)cc21,72.4% (active)
11,COc1cccc(NC(=O)c2ccc(Cn3cc([N+](=O)[O-])cn3)o2)c1,4.62%
12,O=C1OCC2=C1C(c1ccccc1)CC(=O)N2c1cccc(F)c1 (centres undefined),0.97%
13,CCN(CC)c1ccc(C(=O)Nn2c(C)nc3ccccc3c2=O)cc1,4.7%
14,COc1c(C)c2c(c(O)c1C/C=C(\C)CCC(=O)O)C(=O)OC2,1.01%
15,O=C(c1ccc2c(c1)N(Cc1ccc(F)cc1)C(=O)c1ccccc1S2(=O)=O)N1CCN(c2ccccn2)CC1,1.84%
16,CCCCCc1c(C)nc(N2CCN(Cc3ccc4c(c3)OCO4)CC2)[nH]c1=O,-5.68%
17,COc1ccc(C(CC(=O)Nc2ccc(C)cc2)NC(=O)C(F)(F)F)cc1 (centres undefined),-1.1%
18,O=C1/C(=C\c2ccccc2Cl)SC(=S)N1CCC(=O)N1CCCc2ccccc21,-1.32%
19,C[C@@H](NC(=O)OC(C)(C)C)c1nnc(S(=O)(=O)Cc2ccccc2)o1,-2.33%
20,CCN1C(=O)[C@H]2[C@@H](c3ccc(-c4ccc(OC)cc4)cc3)N[C@@](Cc3ccccc3)(C(=O)OC)[C@H]2C1=O,6.99%
21,Cn1c(=O)cc(OCCCC(=O)N2CCN(Cc3ccc4c(c3)OCO4)CC2)c2ccccc21,9.58%
22,COc1ccc(C(C#N)Nc2ccccc2C)cc1 (centres undefined),2.16%
